Assay: inhibitors of PAF-induced NFkB signaling in CF airway cells, dose response, cell-based, uHTS hits, panel, cytotoxicity readout (AID 624344)
Conditions: CF bronchial epithelial cells, PAF-induced NFkB reporter inhibition, with PAF, run 1; at 79 µM (top of the series) unless noted

Row | SMILES | inhibition [%]
1 | COc1ccc(/C=N/NC(=O)c2[nH]c3ccc(Br)cc3c2-c2ccccc2)cc1 | 88.4
2 | CCCc1nc(Cl)c(C#N)c2c1CCCC2 | 97.8
3 | COc1ccc(-c2oc3ccc(-c4ccc5c(c4)OCO5)cc3c2C#CC2(O)CCCCC2)cc1 | 101
4 | CC(=O)OCCN1c2ccccc2Sc2cnccc21 | 105
5 | Cc1ccc(NC(=O)c2ccccc2NS(=O)(=O)c2ccc(Cl)s2)cc1S(=O)(=O)N1CCOCC1 | 111
6 | C[C@@H]1CN([C@H](C)CO)C(=O)c2cc(NC(=O)Nc3ccc(C(F)(F)F)cc3)ccc2O[C@H]1CN(C)S(=O)(=O)c1ccccc1 | 92
7 | COc1ccc(OC)c(Nc2ncnc3ccc(Br)cc23)c1 | 98.3
8 | Cc1nn(-c2nccs2)c2c1C(=O)CC(C)(C)C2Br (stereo not given) | 108
9 | Nc1nc(N)nc(-c2cc([N+](=O)[O-])ccc2O)n1 | 76.3
10 | CN(C)CCCN(C(=O)CCOc1ccccc1)c1nc2ccc(F)cc2s1 | 101
11 | CCCN(CC)c1ncnc2[nH]ncc12 | 106
12 | Cc1c(NC(=O)c2cc(-c3cccs3)nc3ccccc23)c(=O)n(-c2ccccc2)n1C | 112
13 | O=C(Oc1ccc(F)cc1C(=O)/C=C/c1cccs1)c1cccc([N+](=O)[O-])c1 | 49.3
14 | CCc1cc(-c2[nH]ncc2-c2ccc(OC)cc2)c(O)cc1O | 115
15 | CC(C)C[C@@H](CN1CCCC1CN1C(=S)NC[C@@H]1Cc1ccc(O)cc1)N1C[C@H](Cc2ccc(O)cc2)N(CC2CCCCC2)C1=S (stereo not given in full) | 102
16 | COc1ccc2cc3c(N)nn(C(=O)c4ccc(F)cc4)c3nc2c1 | 90
17 | Cc1cccc(NC(=O)Nc2ccc(C#N)cc2)n1 | 103
18 | C=CC(=O)Nc1cccc(Oc2ncnc3[nH]cc(-c4cnc5ccccc5c4)c23)c1 | 102
19 | COc1cccc(NC(=O)Nc2nnc(CC(=O)Nc3ccccc3)s2)c1 | 90.4
20 | O=C(Nc1ccccc1N1CCOCC1)c1cc(-c2ccco2)nc2ccccc12 | 102

Row | SMILES | inhibition [%]
21 | Cc1ccc(-c2cc(C(=O)N(C)Cc3cnn(C)c3C)c3cc(Br)ccc3n2)cc1 | 109
22 | Cc1cccc(N2CCN(C(=O)c3[nH]c(C(F)(F)F)nc3-c3ccccc3)CC2)c1C | 91.2
23 | Nc1nccc(-c2ccc(-n3cnc4ccccc43)cc2)n1 | 101
24 | C=CCn1c(Oc2ccccc2F)nc2c1c(=O)n(C)c(=O)n2C | 95.6
25 | COc1ccc2c(=O)cc(-c3ccncc3)oc2c1OC | 116
26 | CCCc1cc(-c2[nH]ncc2-c2ccc3c(c2)OCCCO3)c(O)cc1O | 108
27 | CC(C)c1ccccc1NC(=O)COC(=O)c1c2c(nc3ccccc13)CCN(Cc1ccccc1)C2 | 76.4
28 | CC(C)(C)OC(=O)NCC(=O)Oc1cc2oc(=O)cc(-c3ccccc3)c2cc1Cl | 117
29 | CC(=O)Nc1ccc(S(=O)(=O)N2c3ccccc3C(C)=CC2(C)C)cc1 | 93.9
30 | CN(c1ncnc(N)c1[N+](=O)[O-])C1CCCCC1 | 115
31 | C=CC[C@@H](CC(=O)N[C@H](CO)Cc1ccccc1)C(=O)NC[C@H](OC(=O)[C@@H](CC=C)Cc1ccc(F)cc1)c1ccccc1 | 101
32 | O=C(Nc1ccc2c(c1)OCCO2)c1cc(-c2ccccn2)nc2ccc(Br)cc12 | 6.4
33 | CC1(Cc2cccc(F)c2)C(=O)Nc2ccc(-c3cccnc3)cc21 (stereo not given) | 112
34 | c1nc(N2CCOCC2)c2c3c(sc2n1)CCCC3 | 98.5
35 | O=[N+]([O-])c1ccc(O)c(C2CCCCC2)c1 | 117
36 | C=C1C(=O)C2=CC1CCC(=O)C1(C)CCC(OC(C)=O)C(C)(C)C1CC2O (stereo not given) | 94.6
37 | O=C(c1[nH]c(C(F)(F)F)nc1-c1ccccc1)N1CCN(c2c(Cl)cncc2Cl)CC1 | 103
38 | COc1ccc(-c2nc(NC(=O)c3ccc(OCC(=O)Nc4ccc(F)cc4)c(OC)c3)sc2C)cc1 | 91.7
39 | COc1cc(/C=N/NC(=O)Nc2cccc3nsnc23)cc(OC)c1OC | 89.7
40 | C=Cc1ccc(CC2(C)C(=O)Nc3ccc(-c4cccnc4)cc32)cc1 (stereo not given) | 113
